KCNH2 3.1 inh = KCNH2 3.1 (human) potassium channel inhibition; AID 720553; 340,000 compounds, 0.95% hits; activity change, % (tested at about 1.8 µM); U2OS KCNH2 3.1, thallium flux FluxOr; stronger effect = lower value;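 active = maximum activity change below -70%; inconclusive = maximum activity change from -70% to -50%; inactive = maximum activity change above -50%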;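 note: thallium influx rate constant from kinetic fluorescence after stimulation buffer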
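Kinetic fluorescence (2 min after stimulation buffer) measures Tl+ influx through KCNH2 3.1 expressed by viral transduction in U2OS cells; the rate constant is normalized against DMSO controls serving as positive and negative references.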
hERG WT inh = inhibitors of human wildtype KCNH2 potassium channel. Q12809. U2OS, BacMam KCNH2, thallium flux FluxOr; stronger effect = lower value. activity change, % at 1.84 µM. 340,000 compounds, 0.37% hits. AID 720551;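 active = maximum activity change below -70%; inconclusive = maximum activity change between -70% and -50%; inactive = maximum activity change above -50%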
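U2OS cells transduced with wild-type KCNH2 virus are loaded with FluxOr dye for 45 min, and thallium flux is measured in kinetic reads before and after stimulation buffer. Rate constants are normalized to DMSO controls.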
Tb PFK block = inhibitors of T. brucei phosphofructokinase. AID 485367. Potency, µM (top dose mostly 57.5 µM), usual class: inhibitors. O15648. T. brucei PFK, ADP-Glo luminescence. 330,000 compounds, 0.17% hits; active = well fitted inhibition curve with a large enough effect; inconclusive = small, poorly fitted or top-dose-only effect, or effect the other way; note: nearly all actives have a fitted effect of over 60% in size
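ADP-Glo luminescence quantified ADP after 45 min at room temperature, with 1.25 nM T. brucei PFK, 0.1 mM ATP and 0.5 mM fructose-6-phosphate in pH 8.0 TEA buffer. qHTS titrations up to 57 µM; curves classified by quality.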
TSG101-PTAP inh = blocks PTAP/TSG101 interaction to inhibit HIV-1 budding; Q99816; 340,000 tested, under 10 active; Fluorescence polarization, FITC-PTAP peptide / Tsg101 binding; Potency, µM (highest dose often 115 µM), hits mostly inhibitors; AID 493005; active = well fitted inhibition curve with a large enough effect in the main read-out, with a control signal flat, not every such curve was filed as active; inconclusive = small, poorly fitted or top-dose-only effect, or effect the other way, or a change in a side signal; inactive = no such curve, though single readings can be large or run the other way
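Fluorescence polarization binding of Tsg101 binding domain (10 uM final) to FITC-labeled PTAP peptide (50 nM final) in HEPES pH 7.5 buffer with NaCl, Tween 20, EDTA, TCEP. Compounds added before peptide; binding 20 min at RT.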
A number is an active result; – = inactive; ? = inconclusive; · = no result shown. Hits are enriched below; roughly 1.2% of the tested compounds scored in any of these assays.

SMILES	KCNH2 3.1 inh	hERG WT inh	Tb PFK block	TSG101-PTAP inh
Cc1cc(N2CCN(C)CC2)nc2ccc(NC(=S)N3CCN(c4ccccn4)CC3)cc12	–	–	–	–
CCCN(C(=O)c1nc2nc(C)cc(C)n2n1)c1c(N)n(Cc2ccccc2)c(=O)[nH]c1=O	–	–	–	–
CC1CCCC(NC(=O)COC(=O)c2ccc3ncsc3c2)C1C (stereo not drawn)	–	–	–	–
C[C@H](NC(=O)[C@@H]1CSC2c3ccccc3C(=O)N21)C(=O)NCc1c(F)cccc1Cl (stereo partly drawn)	–	–	–	–
N#Cc1cn(Cc2ccco2)c(=O)[nH]c1=O	–	–	·	–
CCc1ccc(C(=O)Nc2ccc(OC)c(S(=O)(=O)N3CCOCC3)c2)cc1	–	–	–	–
Cc1c(Cl)c([N+](=O)[O-])nn1CC(=O)N1CCN(Cc2ccccc2)CC1	–	–	–	–
C[C@@H]1CN([C@H](C)CO)S(=O)(=O)c2ccc(Br)cc2O[C@H]1CN(C)C(=O)Nc1ccccc1	–	–	·	·
O=C(NCCCn1ccnc1)Nc1ccc2c(c1)OCO2	–	-111.6	–	–
O=C1C(=O)N(C2CCCC2)C(=O)N1Cc1c(F)cccc1Cl	–	–	–	–
COc1ccc(OCCCC(=O)Nc2cccc([N+](=O)[O-])c2C)cc1	–	–	–	–
Cc1ccc(C)c(CNc2ccc(S(=O)(=O)N3CCCCC3)cc2)c1	-100.4	-155.0	–	–
COCCNC(=O)Cn1c(=O)n(CCCC(=O)NCc2ccc3c(c2)OCO3)c(=O)c2sccc21	–	–	–	–
Cn1c(COc2ccccc2)nnc1SCC(=O)c1cccc([N+](=O)[O-])c1	-92	–	–	–
COc1cc(CNCCc2ccccc2)cc(Cl)c1OCc1ccccc1	–	–	–	–
CCn1c(SCC(=O)Nc2ccc(F)cc2)nnc1C1CC1	–	–	–	–
COCCCn1c(SCC(=O)Nc2ccc(C)cc2)nc2ccccc2c1=O	–	–	–	–
CCOC(=O)c1c(C)c[nH]c1C	-85.3	–	–	–
COc1ccccc1/C=C/C=N/NC(=O)c1ccc(=O)n(C)c1	-93	–	–	–
OC1(C#CCN2CCOCC2)CCCCC1	–	·	–	–
Cc1ccc(CNS(=O)(=O)c2ccc(-c3cnc(C4CC4)o3)cc2)cc1	-88.7	–	–	–
CCCCN(C(=O)C1CC(=O)N(c2ccc3c(c2)OCCO3)C1)c1c(N)n(CC(C)C)c(=O)[nH]c1=O (stereo not drawn)	-192	-152	–	–
Cc1ccc2c(CN3CCN(CCO)CC3)cc(=O)oc2c1	–	–	–	–
Cc1c(NC(=S)NC(=O)c2ccc(COc3ccccc3)cc2)cccc1C(=O)O	–	-231	–	–
Cc1c(NC(=O)c2cccc(-c3cc4ccccc4oc3=O)c2)cccc1-c1nc2ncccc2o1	-96	–	–	–
SMILES	KCNH2 3.1 inh	hERG WT inh	Tb PFK block	TSG101-PTAP inh
CN1c2ccccc2C(O)=C(C(=S)Nc2ccccc2)S1(=O)=O	–	–	–	–
Cc1ccc(S(=O)(=O)N(C)c2ccc3ccccc3c2)cc1	-148	–	–	–
COc1ccc(Br)cc1C(=O)Nc1ccccc1N1CCN(C(=O)c2ccccc2)CC1	–	-85	–	–
Cc1ccc(-n2nc(C(=O)N3CCOCC3)cc2-c2ccc(Cl)cc2)cc1	?	–	–	–
COc1ccc(CC(=O)OCC(=O)c2ccc[nH]2)cc1	–	-284	–	–
COc1ccc(S(=O)(=O)N2CCN(C)CC2)cc1Br	–	–	–	–
CSc1ccc(CN2CCC(C(=O)NCc3ccc(C)cc3)CC2)cc1	-93	·	–	–
COc1ccccc1N1CCN(C(=O)CSc2nc3ccccc3o2)CC1	–	–	–	–
CCCCNc1c(-c2ccc(SC3CCCCC3)c(OC)c2)nc2ccc(C)cn12	-72	–	–	–
Cc1cc2cc(CN(Cc3ccc4c(c3)OCO4)Cc3nnnn3C3CCCC3)c(=O)[nH]c2cc1C	–	–	–	–
COCCn1c(SCC(=O)Nc2sc(C)c(C)c2C#N)nnc1C(C)C	-195	–	–	–
CCOC(=O)COc1ccc2c(C)cc(=O)oc2c1C(=O)c1ccccc1	–	–	–	–
CCCCn1c(N)c(N(CCC(C)C)C(=O)C2CC(=O)N(c3ccc4c(c3)OCCO4)C2)c(=O)[nH]c1=O (stereo not drawn)	–	–	–	–
CC(=O)c1ccc(NC(=O)CN2CCN(CC(=O)Nc3ccc(C(C)=O)cc3)CC2)cc1	-102	–	–	–
CCOC(=O)C1=C(C)N=C2SC(C)C(=O)N2C1c1ccccc1 (stereo not drawn)	-94	–	–	–
COc1cc(/C=N/NC(=O)c2cccnc2)ccc1OCC(=O)Nc1ccccc1Cl	-97.3	–	–	–
CCN(Cc1ccccc1)C(=O)CSc1ccccc1C(=O)O	-176.1	-232.9	–	–
CC(C)c1ccc(/C=C(\NC(=O)c2ccccc2)C(=O)NCCCn2ccnc2)cc1	-102	–	–	–
N#Cc1sc2nc(C3CC3)cc(-c3ccc(Cl)cc3)c2c1N	-72	–	–	–
Cc1ccc(NC(=O)CCN2CCN(C/C=C/c3ccccc3)CC2)cc1	-86	-96	–	–
CCCNC(=O)C(Cc1ccccc1F)NC(=O)c1ccc(C#N)cc1 (stereo not drawn)	-99.1	–	–	–
COc1ccc(Cl)cc1NC(=O)C(C)N1CCN(C/C=C/c2ccccc2)CC1 (stereo not drawn)	-93	-75	–	–
Cc1cccc(CNc2ncnc3ccc(-c4cccc(Cl)c4)cc23)c1	·	·	–	·
CNC(=S)NN=C(C)CCCC(C)=NNC(=S)NC	–	–	·	–
Nn1c(=S)[nH]c2sc3c(c2c1=O)CCCC3	–	–	·	–
SMILES	KCNH2 3.1 inh	hERG WT inh	Tb PFK block	TSG101-PTAP inh
O=[N+]([O-])c1ccc2c(c1)C(O)n1ncnc1S2 (stereo not drawn)	-83.8	–	–	–
Cc1ccc(C(C)C)c(OCC(=O)NS(=O)(=O)c2ccc(Cl)cc2)c1	·	–	–	–
COc1ccc(S(=O)(=O)NNC(=O)c2cccs2)cc1	-104	–	–	–
COc1ccc(C(=O)NC(=S)Nc2ccc(N3CCCC3)cc2)cc1	-89.2	–	–	–
O=C(NC1CCN(CC(=O)N(c2ccccc2)c2ccccc2)CC1)c1ccc([N+](=O)[O-])cc1	-111	-77	–	–
O=C(NC1CCCC1)C1CCCN1C(=O)Nc1ccccc1 (stereo not drawn)	-86.7	–	–	–
CC(C)N1C(=O)S/C(=C/c2ccc(Sc3nc4ccccc4[nH]3)o2)C1=O	–	-130	–	–
CCN(CC)S(=O)(=O)c1ccc(N2CCOCC2)c(NS(=O)(=O)c2ccc(C)c(C)c2)c1	-94.1	–	–	–
COc1cc([N+](=O)[O-])ccc1NC(=O)NCC1CCN(Cc2ccc(Cl)cc2)CC1	-102.1	-107.0	–	–
Cn1c(O)c(N=NC(=O)CNC(=O)/C=C/c2ccccc2)c2ccccc21	-184	–	–	–
O=C(CSc1nc2ccc([N+](=O)[O-])cc2s1)c1ccc2ccccc2c1	–	–	–	–

High-throughput results as filed in PubChem.
